# High-throughput results deposited in PubChem by National Center for Advancing Translational Sciences (NCATS).
# A selection: hits, their analogues and other compounds. The true share with any hit is near 12%.
# G9a block: inhibitors of human histone lysine methyltransferase G9a. Q96KQ7. G9a H3K9 monomethylation, AlphaScreen, 2 h. Potency, µM (top dose mostly 102 µM), for inactives: at the highest dose activity, negative = inhibition, most hits filed as inhibitors. 8.8% of 350,000 active; further: potency means the concentration at half of the fitted maximal effect; on the % scale 0 is the no-effect control and ±100 the full control effect; nearly all actives have a fitted effect of over 75% in size
# Target sequence (Q96KQ7 913-1193 limits assumed): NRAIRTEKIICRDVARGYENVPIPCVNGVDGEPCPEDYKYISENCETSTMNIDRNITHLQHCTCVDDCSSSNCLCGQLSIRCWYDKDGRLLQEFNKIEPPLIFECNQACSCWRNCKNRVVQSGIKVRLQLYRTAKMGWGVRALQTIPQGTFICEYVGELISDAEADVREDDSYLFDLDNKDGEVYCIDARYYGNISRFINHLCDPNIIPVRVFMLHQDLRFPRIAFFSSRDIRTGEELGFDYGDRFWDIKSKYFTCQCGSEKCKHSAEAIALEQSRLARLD
#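 Step 1: enzyme (final 20 nM) with compound, 15 min RT. Step 2: substrate peptide 500 nM and SAM 20 uM, 2 h RT. Step 3: anti-H3K9me1 antibody and AlphaScreen beads, 10 min, then plate read.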
# JMJD2A Tudor: JMJD2A Tudor domain (human) inhibition. O75164. AlphaScreen JMJD2A-Tudor / H3K4me3 peptide binding. Potency, µM (top dose mostly 114 µM), inactives show at the top dose activity change, negative = inhibition, actives largely listed as inhibitors. 4.4% of 390,000 active. AID 504339; further: potency means the concentration at half of the fitted maximal effect; on the % scale 0 is the no-effect control and ±100 the full control effect; nearly all actives have a fitted effect of over 50% in size
# PLK1 PBD inh: inhibitors of human PLK1 polo-box domain binding; P53350; Plk1 PBD binding of FITC phosphopeptide, fluorescence polarization; Potency, µM, for inactives: max response, negative = inhibition, usual class: inhibitors; 2.8% of 360,000 active; AID 720504; further: potency means the concentration at half of the fitted maximal effect; series mostly up to about 57 µM; on the % scale 0 is the no-effect control and ±100 the full control effect; nearly all actives have a fitted effect of over 65% in size
# PI5P4Ka inh: PI5P4K alpha (human) kinase inhibition; 1.2% of 330,000 active; PI5P4Kalpha enzyme, ADP-Glo luminescence, 60 min; stronger effect = lower value; P48426; max response, %; active means max response of -50% or lower; inconclusive means between -30% and -50%; inactive means -30% or higher; further: value at the top dose of about 77 µM; on the % scale 0 is the no-effect control and ±100 the full control effect
#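 ADP-Glo luminescence end-point read after a 60 min room-temperature kinase reaction of PI5P4Kalpha plus substrate, initiated with ATP at 5 microM final. Buffer: 0.038 M HEPES pH 7.4, EGTA, 0.1% CHAPS, 5% DMSO.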
# HP1b chromo inh: inhibitors of HP1-beta chromodomain binding to methylated histone tails; AlphaScreen HP1-beta / biotin-H3K9me3 peptide binding; Potency, µM (titrated, usually from 114 µM), without a hit: at the highest dose activity change, negative = inhibition, hits mostly inhibitors; 0.56% of 390,000 active; AID 540317; further: potency means the concentration at half of the fitted maximal effect; nearly all actives have a fitted effect of over 70% in size
# Target sequence (P83916 whole entry, looked up): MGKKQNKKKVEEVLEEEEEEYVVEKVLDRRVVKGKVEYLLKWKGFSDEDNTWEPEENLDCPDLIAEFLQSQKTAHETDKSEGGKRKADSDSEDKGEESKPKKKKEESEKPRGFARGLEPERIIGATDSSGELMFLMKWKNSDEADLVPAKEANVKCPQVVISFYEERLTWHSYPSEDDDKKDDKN
#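 Compound inhibition of the preformed complex between 50 nM HP1-beta and 50 nM biotinylated H3K9me3 peptide was read by AlphaScreen. Buffer was PBS pH 7.4 with 0.01% Tween-20. Incubations ran 30 min at room temperature, with 10 ug/mL donor/acceptor beads.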
# BAZ2B inh: inhibitors of human BAZ2B bromodomain; AlphaScreen BAZ2B-H3K14Ac peptide displacement; Q9UIF8; 4.4% of 360,000 active; Potency, µM (doses to about 114 µM), for inactives: at the top dose activity change, negative = inhibition, actives largely listed as inhibitors; AID 504333; further: potency means the concentration at half of the fitted maximal effect; on the % scale 0 is the no-effect control and ±100 the full control effect; nearly all actives have a fitted effect of over 60% in size
#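 Multi-concentration screen (max 110 uM) measuring displacement of acetylated histone H3 peptide from BAZ2B by AlphaScreen, using 50 nM protein, 50 nM peptide and 10 ug/mL streptavidin donor plus Ni-chelate acceptor beads.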
# Starred values were filed as active, the others as inactive; ? = inconclusive; nt = no result given; [ ] = another dose, or the depositor's remark. Unless noted, the call rests on the fitted dose curve; in most records, active means well fitted curve in the direction sought with a large enough effect; inconclusive means small, poorly fitted or top-dose-only effect, or another doubt; inactive means no such curve, though single readings can be large; an effect the other way counts as inactive or inconclusive.
SMILES,G9a block,JMJD2A Tudor,PLK1 PBD inh,PI5P4Ka inh,HP1b chromo inh,BAZ2B inh
CCn1c(=O)cc(OCC(=O)N2CCN(c3ccc(C)cc3)C(C)C2)c2ccccc21 (configuration not stated),6.31µM*,-34.7%,nt,nt,-8.7%,?
COC(=O)C1=C(C)NC(=O)C1(NC(=O)c1ccncc1)C(F)(F)F (configuration not stated),4.2%,?,21.2µM*,-12.0,21.4%,3.8%
Cc1ccccc1OCCNCC(C)O (configuration not stated),14.1µM*,2.82µM*,-6.4%,6.1,?,56.2µM*
CCCN1C(=O)/C(=C/c2ccc(N3CCOCC3)cc2)NC1=S,-4.0%[59 µM],-18.6%,39.4%,-1.2,46.9%,-37.8%
CCOC(=O)CN1CC23C=CC(O2)C(C(=O)Nc2ccc(OC)cc2OC)C3C1=O (configuration not stated),50.1µM*,-12.9%,2.3%,8.6,51.2%,2.7%
Cc1ccc(-c2nc(CS(=O)CC(=O)N3CCN(c4ccccc4)CC3)c(C)o2)cc1 (configuration not stated),?,-20.7%,-17.5%,4.0,14.9%,?
COc1cc(/C=N/N(C)C)cc(Br)c1O,14.1µM*,-27.5%,-10.3%,-2.9,13.1%,-32.0%
CCOC(=O)c1ccc(NC(=O)COc2ccc(S(=O)(=O)NC(C)CC)cc2)cc1 (configuration not stated),11.2%[59 µM],-13.5%,-3.6%,0.4,14.9%,46.4%[57.1 µM]
NC(=S)N/N=C/c1ccc2ccccc2c1,-15.9%[59 µM],-21.1%,-13.8%,-1.7,14.9%,-7.1%
Cc1ccc(-c2nc3n(n2)C(c2ccccc2Cl)C=C(c2ccc(Cl)cc2)N3)cc1 (configuration not stated),-20.6%[59 µM],-28.7%,nt,nt,17.0%,-35.3%
COc1ccc(OC)c(C2=NS(=O)(=O)N(C)C(C(=O)Nc3cccc(C(C)=O)c3)=C2)c1,44.7µM*,15.8µM*,18.9µM*,-17.8,-11.2%,?
CCC(=O)Nc1cccc(NC(=S)NC(=O)c2cc3ccccc3o2)c1,4.3%[59 µM],-18.8%[57.1 µM],26.7µM*,0.8,6.2%,-31.4%
O=C(CSc1nnc(COc2ccc(Cl)cc2)o1)Nc1nccs1,nt,nt,-10.7%,-12.0,nt,nt
Cc1ccc(-c2nn(-c3ccccc3)cc2C=C2C(=O)CC(C)(C)CC2=O)cc1,15.2%[0.0925 µM],-32.9%,0.67µM*,-25.7,-5.8%,?
Cc1ccc2oc(C(=O)N(Cc3ccncc3)CC3CCCO3)c(C)c2c1 (configuration not stated),?,-8.8%,-8.9%,-0.2,23.8%,-18.8%
CN(C)c1cccc(C(=O)Nc2nc3ccccc3[nH]2)c1,50.1µM*,44.7µM*,-16.0%,-7.6,?,35.5µM*
CCOC(=O)C1=C(C)N=c2sc(=Cc3ccc(OCC(=O)O)cc3)c(=O)n2C1c1ccc(Cl)cc1 (configuration not stated),nt,nt,-14.3%,?,nt,nt
CCOc1cc(/C=C2/C(=O)ON=C2C)ccc1OCc1ccccc1,nt,-0.7%,1.5µM*,-1.0,23.9%,-38.1%
NC(=O)CC[C@@H]1NC(=O)[C@H](CO)NC(=O)c2cc([N+](=O)[O-])cc(I)c2NCCCC[C@@H](C(N)=O)NC(=O)[C@H](Cc2ccc(O)cc2)NC1=O,?,-31.7%,-3.8%,-6.4,6.9%,-36.0%
CCCCOC(=O)Cn1nnc2sc(-c3ccccc3)cc2c1=O,9.5%[59 µM],-14.5%,nt,nt,46.3%,-16.3%
CCOc1ccccc1N1CCN(C/C=C/c2ccc(N(C)C)cc2)CC1,10µM*,5.62µM*,0.0%,-4.9,25.1µM*,5.62µM*
NS(=O)(=O)c1ccc(N/N=C2/CCCCC2C2CCCCC2)c([N+](=O)[O-])c1 (configuration not stated),?,28.2µM*,-13.6%,1.0,31.6µM*,10µM*
CC(CO)NS(=O)(=O)c1cc(Cl)ccc1F (configuration not stated),nt,nt,-8.3%,2.4,nt,nt
C=CCOc1cccn2c(N(C)C(=O)c3ccccc3F)c(CC)nc12,nt,nt,-10.9%,-16.6,nt,nt
O=C(CCN1C(=O)C2CC=C(Cl)CC2C1=O)NCc1ccccc1 (configuration not stated),17.8µM*,-2.3%,-6.1%,1.8,27.0%,-4.6%
SMILES,G9a block,JMJD2A Tudor,PLK1 PBD inh,PI5P4Ka inh,HP1b chromo inh,BAZ2B inh
COc1ccc(-n2c(Cc3ccccc3)nnc2SCc2ccc([N+](=O)[O-])cc2)cc1,50.1µM*,?,26.7µM*,-5.2,-13.8%,?
CN(C)c1ccc(C(CNS(=O)(=O)c2ccc([N+](=O)[O-])cc2)N2CCOCC2)cc1 (configuration not stated),-2.9%[0.501 µM],?,-0.2%,6.7,-12.3%,?
COc1ccc(N2C(S)=C(C#N)C(=O)NC23CCCCC3)cc1,35.5µM*,-13.9%,-22.1%,7.4,29.6%,?
COc1ccccc1-c1nnc(SCC(=O)O)n1-c1ccc(C)cc1,nt,-10.3%,-4.4%,2.6,21.1%,-5.7%
O=S(=O)(c1ccc(Br)cc1F)N1CCCCC1CCO (configuration not stated),nt,-27.3%,-7.3%,0.8,34.0%,nt
Cc1ccc(N2C(=O)CC(c3c[nH]c4ccccc34)C2=O)cc1 (configuration not stated),-5.7%,-27.1%,-19.0%,-0.9,-16.8%,-0.5%
Cn1c(N/N=C/c2c[nH]c3ccccc23)nc2ccccc21,?,50.1µM*,-5.7%,-10.5,-37.0%,31.6µM*
CCCCCCCCN1C(=O)[C@H](CC(=O)N2CCCC2)C[C@@]2(C(=O)OCC)CCCC=C12,nt,nt,-16.7%,5.6,nt,nt
O=C(c1ccc([N+](=O)[O-])s1)N1CCN(c2cccc(Cl)c2)CC1,22.4µM*,44.7µM*,-13.5%,-12.9,?,25.1µM*
COc1ccc(NC(=O)c2cc(-c3sc(NC(=O)c4ccccc4)nc3C)n(CCO)n2)cc1,nt,nt,-9.9%,-12.5,nt,nt
COc1ccc(C(=O)COC(=O)CCN=C2NS(=O)(=O)c3ccccc32)c(OC)c1,1.2%[59 µM],2.8%,-4.8%,6.1,31.9%,8.4%
Cc1nc2sc3c(c2c(=O)o1)CCCC3,44.7µM*,-24.4%,-21.8%,-28.5,14.9%,-31.5%
OC[C@@H]1CN(Cc2ccc(-c3ccccc3)cc2)C[C@H](n2cnc3c(NC4CC4)ncnc32)O1,nt,nt,0.8%,-1.7,nt,nt
N/C(=N\OC(=O)Cc1cccs1)c1ccccc1,64.0%[59 µM],7.2%,1.0%,-60.6*,68.6%,25.8%
COc1ccc(S(=O)(=O)NCCN2CCOCC2)c2ccccc12,28.2µM*,-23.6%,0.5%,nt,14.5%,-28.4%
Cc1ccc([N+](=O)[O-])cc1NC(=O)C(C)NS(=O)(=O)c1ccc(F)cc1 (configuration not stated),nt,-8.3%[11.4 µM],23.8µM*,-2.6,?,-0.9%
CCCOc1cccc(-c2nn(-c3ccccc3)cc2/C=C(\C#N)C(=O)NCCCn2ccnc2)c1,-9.1%[59 µM],44.7µM*,-10.0%,16.1,?,?
Cc1cccc(N2CCN(C(=O)CCNS(=O)(=O)c3ccc4c(c3)CCN4C(=O)C3CC3)CC2C)c1 (configuration not stated),9.1%[59 µM],-26.8%,nt,nt,18.2%[57 µM],-10.2%
CN1CCN(c2ncc3nc(-c4cccc(C#N)c4)c(=O)n(C[C@H]4CCCO4)c3n2)CC1,-3.0%[0.501 µM],nt,nt,nt,nt,nt
CCOC(=O)N1CCN(C2=C(NS(=O)(=O)c3ccc(C)cc3)C(=O)c3ccccc3C2=O)CC1,22.4µM*,22.4µM*,?,2.1,20µM*,8.91µM*
CCCSC1=N/C(=C\c2ccc([N+](=O)[O-])o2)C(=O)S1,?,11.2µM*,7.52µM*,-70.1*,35.5µM*,12.6µM*
